High-throughput results deposited in PubChem by National Center for Advancing Translational Sciences (NCATS).
This is a sample that favours compounds with a hit; in the whole collection about 7.4% have one here.
Rab9 prom act: Rab9 promoter activation; Potency, µM (titrated, usually from 9.22 µM), for the others: at the highest dose activation, negative = inhibition, most hits filed as activators; Huh7 Rab9 promoter-luciferase reporter, luminescence, 24 h; 320,000 tested, 2.8% active; note: % of control where 0% means no effect; nearly all actives have a fitted effect of over 60% in size
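Quantitative HTS format; Huh7 Rab9-luciferase reporter cells (1500/well) receive compound 2 h post-plating, incubate 24 h at 37 °C, then get luciferase reagent for 10 min before luminescence reading.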
SMN2 splice enh: SMN2 splice variant enhancement | HEK293 SMN2-luciferase splicing reporter, luminescence, 30-36 h | Potency, µM (top dose mostly 46.1 µM), without a hit: top-dose activity change, positive = activation, usual class: activators | 210,000 tested, 2.8% active | AID 1458; note: % of control where 0% means no effect; nearly all actives have a fitted effect of over 55% in size
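HEK293 cells carry an SMN2 minigene-luciferase reporter in which exon 7 inclusion puts luciferase in frame. Cells were seeded at 2000 cells/well, attached for 10-12 hours, then exposed to compounds for 30-36 hours at 37C before ONE-Glo luminescence.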
ELG1 genotox: induces genotoxicity in HEK293T cells with luciferase-tagged ELG1; HEK293T ELG1-luciferase reporter, luminescence, 16 h; Potency, µM (titrated, usually from 46 µM), without a hit: at the highest dose activity change, positive = activation, most hits filed as activators; 330,000 tested, 1.3% active; note: % of control where 0% means no effect; nearly all actives have a fitted effect of over 60% in size
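Reporter readout depends on ELG1 protein level, which increases with genetic stress. After 16 hr compound exposure at 37 °C, luciferase activity was quantified using ONE-Glo.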
Luc counter: Kinase-Glo luciferase inhibition (counter-screen) | Q27757 | Kinase-Glo luciferase, ATP luminescence, 8 min | Potency, µM (top dose mostly 38.3 µM), without a hit: top-dose activity change, negative = inhibition, usual class: inhibitors | 200,000 tested, 0.28% active | AID 1379; note: % is set by controls: 0 for no effect and ±100 for the full control effect; nearly all actives have a fitted effect of over 60% in size
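Inhibition of Kinase-Glo luciferase light generation was assessed at 10 uM ATP in pH 7.2 imidazole buffer, with luminescence measured after eight minutes at ambient temperature.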
NPC1 prom act: NPC1 promoter activation | Huh7 NPC1 promoter luciferase reporter, 24 h | 320,000 tested, 2.4% active | Potency, µM (titrated, usually from 9.22 µM), inactives show top-dose activation, hits mostly activators; note: % of control where 0% means no effect; nearly all actives have a fitted effect of over 60% in size
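NPC1 promoter–luciferase Huh7 cells; 24 h compound; luminescence.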
FLuc modulator: firefly luciferase modulation, counter-screen for miR-21 project; P08659; purified FLuc, Km substrates, luminescence inhibition; Potency, µM (highest dose often 57.5 µM), for inactives: at the top dose activity change, negative = inhibition, actives largely listed as inhibitors; 360,000 tested, 6.9% active;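 note: plate controls were vehicle for no effect and reference inhibitor for full effect; nearly all actives have a fitted effect of over 55% in size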
Target sequence (P08659 whole entry, looked up): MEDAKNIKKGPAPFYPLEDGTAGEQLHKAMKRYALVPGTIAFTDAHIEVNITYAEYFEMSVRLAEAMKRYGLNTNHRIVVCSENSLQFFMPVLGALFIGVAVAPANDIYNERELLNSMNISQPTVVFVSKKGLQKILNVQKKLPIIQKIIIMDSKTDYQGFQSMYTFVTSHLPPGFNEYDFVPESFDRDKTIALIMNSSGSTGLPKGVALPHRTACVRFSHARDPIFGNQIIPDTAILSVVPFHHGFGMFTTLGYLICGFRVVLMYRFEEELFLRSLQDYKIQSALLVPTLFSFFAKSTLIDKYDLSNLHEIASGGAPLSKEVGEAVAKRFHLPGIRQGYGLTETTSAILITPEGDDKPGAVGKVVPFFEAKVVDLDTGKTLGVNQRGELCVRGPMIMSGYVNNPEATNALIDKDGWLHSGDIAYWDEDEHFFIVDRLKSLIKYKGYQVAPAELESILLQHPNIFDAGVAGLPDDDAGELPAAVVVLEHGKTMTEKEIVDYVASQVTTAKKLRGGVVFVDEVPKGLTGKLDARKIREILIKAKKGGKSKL
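Purified P. pyralis luciferase, 10 nM final, with Km-level 10 uM D-luciferin and 10 uM ATP in 50 mM Tris acetate pH 7.5, 10 mM Mg acetate, 0.01% Tween-20, 0.05% BSA; 6-point qHTS titration about 60 µM downward; luminescence read.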
The depositor's hits bear a star; [ ] = another dose, or the depositor's remark. Calls come from the whole dose curve; as a rule, active = well fitted curve in the direction sought with a large enough effect; inconclusive = small, poorly fitted or top-dose-only effect, or another doubt; inactive = no such curve, though single readings can be large; an effect the other way counts as inactive or inconclusive. Potency is the fitted concentration of half-maximal effect.

How did O=C(O)c1ccc(N/N=C/c2cc3cc4c(cc3nc2Cl)OCCO4)cc1 do in these assays?
Rab9 prom act: 0.1µM*; ELG1 genotox: 1.2µM*; NPC1 prom act: 0.28µM*; FLuc modulator: 0.024µM*

How did COc1ccc(C(=O)Nc2ccc(OC)c(OC)c2)cc1 do in these assays?
Rab9 prom act: inconclusive; SMN2 splice enh: 11µM*; ELG1 genotox: inconclusive; Luc counter: -10%; NPC1 prom act: inconclusive; FLuc modulator: 12µM*

What do the screens show for `COc1cc(/C=N/Nc2ccc(Cl)c(C(=O)O)c2)ccc1OC(=O)c1ccco1`?
Rab9 prom act: 26%; SMN2 splice enh: 3%; ELG1 genotox: -20%; Luc counter: 3%; NPC1 prom act: inconclusive; FLuc modulator: inconclusive

How did COc1ccc2oc(C(=O)OCc3c(C)noc3C)c(C)c2c1 do in these assays?
Rab9 prom act: 6%; SMN2 splice enh: -41%; ELG1 genotox: inconclusive; Luc counter: -1%; NPC1 prom act: -3%; FLuc modulator: inconclusive

Results for Cc1ccc(C)c(NC(=O)c2ccccc2O)c1 ?
Rab9 prom act: inconclusive; SMN2 splice enh: -3%; ELG1 genotox: -12%; Luc counter: -6%; NPC1 prom act: 4%; FLuc modulator: 17µM*

What do the screens show for `Cc1ccccc1NC(=O)c1cccc(C(=O)Nc2ccccc2C)n1`?
Rab9 prom act: 0%; ELG1 genotox: -7%; NPC1 prom act: -2%; FLuc modulator: 4%

How did O=S(=O)(c1ccccc1)n1nc(-c2ccc(Cl)cc2)nc1NCc1ccccc1 do in these assays?
SMN2 splice enh: 19%; FLuc modulator: 2%

How did CC(C)C1COC(c2cccc3ccccc23)=N1 (stereo not given) do in these assays?
Rab9 prom act: 0.79µM*; SMN2 splice enh: 22µM*; ELG1 genotox: 21µM*; Luc counter: -22%; NPC1 prom act: 3.2µM*; FLuc modulator: 2.1µM*

Results for CCOc1ccc2nc(SCCNS(=O)(=O)c3ccccc3)sc2c1 ?
Rab9 prom act: 0%; SMN2 splice enh: -42%; ELG1 genotox: 1%; Luc counter: 1%; NPC1 prom act: -1%; FLuc modulator: inconclusive

Results for CCOc1ccc(-c2cc(N3C(=O)Nc4ccccc4N3O)n[nH]2)cc1 ?
Rab9 prom act: -3%; SMN2 splice enh: 4%; ELG1 genotox: -3%; Luc counter: -1%; NPC1 prom act: -2%; FLuc modulator: 6.7µM*

Results for Oc1ccc(-c2nccc(-c3ccc(Br)cc3)n2)cc1 ?
Rab9 prom act: 0%[1.84 µM]; ELG1 genotox: 11%; NPC1 prom act: -7%; FLuc modulator: inconclusive

Results for Cc1ccccc1Cn1nnc(C(=O)Nc2ccc3c(c2)OCCO3)c1N ?
Rab9 prom act: 1.8µM*; ELG1 genotox: 18%; NPC1 prom act: 2.8µM*; FLuc modulator: 3µM*

What do the screens show for `COc1ccc2nc(NC(=O)CCNC(=O)c3ccccc3Cl)sc2c1`?
Rab9 prom act: 30%; SMN2 splice enh: 16µM*; ELG1 genotox: 10%; Luc counter: -1%; NPC1 prom act: 16%; FLuc modulator: 19µM*

How did Cc1cc(C)nc(Nc2ccc(C(=O)O)cc2)n1 do in these assays?
Rab9 prom act: 1.8µM*; SMN2 splice enh: 11µM*; ELG1 genotox: inconclusive; Luc counter: 16%; NPC1 prom act: 3.5µM*; FLuc modulator: 15µM*

What do the screens show for `Cc1ccccc1Nc1cc(C(=O)NCc2ccco2)c2ccccc2n1`?
Rab9 prom act: -4%; SMN2 splice enh: -9%; ELG1 genotox: -7%; Luc counter: 2%; NPC1 prom act: -6%; FLuc modulator: 15µM*
